LGR2 inh: inhibitors of bursicon-induced LGR2 CRE-luciferase signal, primary screen, cell-based, HEK293, CRE-luciferase reporter, bursicon stimulation | AID 720647, 2013 | bursicon-stimulated, 4 h | inhibition, % at 9.99 µM | hit rate 0.35% among 380,000;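 active = drop in luminescence signal, shown as inhibition above about 50% in the replicate tests, limit read from the data, passing the limit was not always enough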;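 note: agonist challenge used bursicon conditioned medium at about half maximal strength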
PAX8 inh HTS: inhibitors of PAX8-driven TPO luciferase reporter, primary screen, RMG-I cells, single concentration; inhibition, % at 12.6 µM; SteadyGlo, 24 h; hit rate 1.2% among 360,000;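 active = mean replicate inhibition at least 60% with every replicate also reaching 60%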;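 note: luciferase light reporting Pax8 driven TPO promoter activity; plate controls were median of neutral control wells for no effect and mitoxantrone controls for full effect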
TWEAK Fn14 block: inhibitors of TWEAK-Fn14 signaling, primary screen, luciferase reporter cells, uHTS; inhibition, % at 10 µM; TWEAK-stimulated Fn14 reporter cells, luciferase luminescence, 8 h; hit rate 2% among 360,000; in the data active = inhibition above about 50%
TROY signal inh: inhibitors of TROY-driven NF-kB signaling, primary screen, Q293 LMP1-TROYcd cells, NF-kB luciferase, uHTS. Q293 LMP1-TROYcd NF-kB luciferase reporter, 4 h. inhibition, % at 10 µM. hit rate 0.98% among 360,000. AID 1347056, 2019;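 active = compounds whose plate-normalised and pattern-corrected inhibition of the luciferase reporter signal at the single screening dose is 50% or more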
EWS-Fli inh: EWS/Fli-driven NR0B1 reporter inhibitors, primary screen, A673 cells, NR0B1 luciferase, luminescence, MLPCN library | inhibition, % at 12.6 µM | hit rate 0.67% among 350,000 | AID 651661, 2012 | viability-normalised;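 active = mean inhibition of at least 50% after viability correction, with every replicate also passing that limit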;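 note: firefly luciferase signal divided by Alamar Blue viability fluorescence both relative to DMSO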
EBV LMP1 NFkB: EBV LMP1-driven NF-kappaB luciferase reporter inhibitors, primary screen, cell-based, luminescence, single point. AID 504558, 2011. hit rate 0.69% among 350,000. LMP1-induced NF-kappaB luciferase reporter cells. inhibition, % at 12.5 µM; in the data active = inhibition above about 41%;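 note: 0% = neutral control wells and 100% = reference inhibitor control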
Active calls of the source: *; . = not tested or not shown. Compounds with a hit are over-represented: about 3.2% of the library has one in this group of screens.

SMILES	LGR2 inh	PAX8 inh HTS	TWEAK Fn14 block	TROY signal inh	EWS-Fli inh	EBV LMP1 NFkB
O=C(C[C@H]1C=C[C@H](NC(=O)Nc2cc(F)ccc2F)[C@H](CO)O1)NCc1ccncn1	9	-11	.	.	-3	.
C[C@@H]1CN([C@@H](C)CO)S(=O)(=O)c2ccc(C3=CCCC3)cc2O[C@H]1CN(C)C(=O)c1ccccn1	-10	.	.	.	0	.
CCCCCCc1cc2cc(C(=O)Nc3ccccc3)c(=O)oc2cc1O	41	.	69*	50*	.	-1
C[C@@H]1CN([C@@H](C)CO)C(=O)c2cc(NC(=O)C3CCCCC3)ccc2O[C@@H](C)CCCCO[C@H]1CN(C)C(=O)CCCN(C)C	-4	.	.	.	-1	.
O=C(NCC[C@@H]1CC[C@@H](NC(=O)c2ccccc2F)[C@@H](CO)O1)c1cnccn1	-17	0	.	.	2	.
O=C(/C=C/c1ccc2ccccc2n1)N1CCN(S(=O)(=O)c2ccccc2F)CC1	14	59	5	0	10	5
O=c1c2c(nc3cc(-c4ccc(Cl)cc4)[nH]n13)CCS2	-21	-158	73*	-17	.	-17
O=C(N/N=C/c1ccc[nH]1)c1ccccc1OCc1ccc(F)cc1	-9	12	-13	11	2	5
Cc1cccc(C)c1Nc1nnc(SCC(=O)c2ccc(Br)s2)s1	11	-13	4	-7	75*	-5
COc1ccc(C)cc1NC(=O)N1CCCc2ccccc21	-26	6	55*	70*	8	-4
O=C(NC1CCCCC1)c1csnn1	8	0	7	-12	-7	89*
O=C(O)Cc1sc(Nc2ccc(Cl)cc2)nc1-c1cccs1	-62	-4	.	.	-25	51*
Cc1ccc(S(=O)(=O)N2CCN(c3ccnc4cc(Cl)ccc34)CC2)cc1C	-2	-1	10	25	7	10
CCOC(=O)c1sc(N(Cc2ccccc2)C(=O)COC(=O)c2ccc(O)cc2)nc1C	45	13	71*	37	.	53*
CNC(=S)N/N=C1\C(=O)c2cccc3cccc1c23	.	.	97*	-62	.	-27
COc1ccc(CNc2ccc3c(c2)nc(C)n3C)cc1	-18	.	39	60*	.	-14
O=C1C2CC=CCC2C(=O)N1c1ccc(NCCc2ccc(O)cc2)c([N+](=O)[O-])c1 (stereo not given)	2	-17	57*	1	-30	0
Oc1ccc2ccccc2c1N=Nc1ccc(F)cc1	5	30	-3	-42	-30	2
CCCN1C[C@H](C)[C@H](OC)CN(C)C(=O)c2cc(NC(=O)CC(F)(F)F)ccc2OC[C@@H]1C	-14	8	.	.	-4	.
CCCc1cc(-c2[nH]ncc2-c2ccc(C(=O)OCC)o2)c(O)cc1O	7	.	59*	34	.	-7
CO[C@H]1CN(C)C(=O)c2cc(NC(=O)C3CCOCC3)ccc2OC[C@H](C)N(Cc2cccnc2)C[C@H]1C	3	-8	.	.	-6	.
Cc1c(Cl)c([N+](=O)[O-])nn1CC(=O)NC(C)c1ccccc1 (stereo not given)	-9	-9	5	12	1	-9
O=C(NCCC1CCCCN1S(=O)(=O)c1ccccc1)C(=O)NCc1cccnc1 (stereo not given)	-2	27	9	14	4	2
Cc1ccc(-c2ccc(CCC(=O)O)n2NC(=O)c2ccco2)cc1	.	.	77*	.	.	4
COC(=O)C[C@H]1CC[C@@H]2[C@@H](COc3ccc(NC(=O)Nc4cc(C)cc(C)c4)cc3C(=O)N2C)O1	-1	25	.	.	-4	.
SMILES	LGR2 inh	PAX8 inh HTS	TWEAK Fn14 block	TROY signal inh	EWS-Fli inh	EBV LMP1 NFkB
CN1CCN(c2ccc(NC(=O)c3cc4ccccc4o3)cc2)CC1	-19	-126	27	0	-24	-10
CC1=Nc2cc(C(=O)NCCCOC(C)C)ccc2Sc2ccccc21	0	16	28	5	45	-19
COc1cccc(NC(=O)N[C@@H]2CC[C@H](CC(=O)N3CCOCC3)O[C@@H]2CO)c1	5	4	.	.	0	.
Cc1ccc2[nH]c(-c3ccccc3)cc(=O)c2c1	.	-20	-5	-31	58*	18
C[C@@H]1CCCCO[C@@H](CN(C)S(=O)(=O)c2ccccc2)[C@H](C)CN([C@H](C)CO)C(=O)c2cc(NS(=O)(=O)c3ccc(Cl)cc3)ccc2O1	23	66*	.	.	8	.
C=CCn1c(-c2ccc(OC)cc2)nc2ccccc21	.	.	57*	.	.	-4
CCc1ccc(-c2cc(C(=O)N/N=C/c3c[nH]c4ccccc34)[nH]n2)cc1	.	-5	59*	34	47	-4
CC(C)c1c(C(=O)N/N=C/c2ccc(OCc3ccc(F)cc3)cc2)nnn1-c1nonc1N	-54	-199	-48	-4	.	-22
COc1ccc(N/C=C2\C(=O)CCc3c2oc2cc(Cl)c(O)c(Cl)c32)cc1	11	44	0	55*	17	-5
Cc1noc(C)c1S(=O)(=O)Nc1ccc2c(c1)C(=O)N([C@@H](C)CO)C[C@H](C)[C@H](CN(C)C(=O)Nc1ccc(C(F)(F)F)cc1)OCCCC[C@H](C)O2	40	89*	.	.	-12	.
CC(NC(=O)CCNS(=O)(=O)c1cccc2nsnc12)c1ccccc1 (stereo not given)	-9	1	54*	20	6	0
COc1ccc2c3c([nH]c2c1)[C@@H](CO)N(Cc1ccccc1Cl)CC31CN(C(C)=O)C1	-1	.	.	.	47	.
COc1ccccc1CNC(=O)C[C@H]1CC[C@H]2[C@@H](COc3ccc(NC(=O)Nc4ccc(F)c(F)c4)cc3C(=O)N2C)O1	2	14	.	.	3	.
CCSc1nc(N)c(C#N)c(-c2ccccc2Cl)c1C#N	14	.	20	23	.	-5
COc1ccc([Si](C)(C)[C@H]2[C@H](CCn3cc(CCO)nn3)O[C@@]3(C(=O)N(Cc4ccc(N5C(=O)c6cccc7cccc5c67)cc4)c4ccccc43)[C@@H]2C)cc1	.	.	.	.	18	.
Oc1c(C(Nc2cccc(C(F)(F)F)c2)c2ccncc2)ccc2cccnc12 (stereo not given)	20	48	52*	-28	15	53*
C[C@H]1CN([C@@H](C)CO)C(=O)c2cccc(NC(=O)Nc3ccc(F)cc3)c2O[C@@H]1CN(C)S(=O)(=O)c1cn(C)cn1	-15	14	.	.	-9	.
COc1ccc(C(=O)NCCSc2ccccn2)cc1	.	.	65*	11	.	9
O=S(=O)(Nc1cccc2ncccc12)c1cccs1	.	.	107*	65*	.	24
O=C(/C=C/c1ccccc1)Nc1cccc(C(=O)O)c1	103*	96*	41	-21	86*	80*
O=C(CN1CCC(n2nnc3cc(C(F)(F)F)ccc32)CC1)Nc1ccc2c(c1)OCCO2	.	12	75*	64*	.	16
O=C(Cc1ccccn1)N[C@@H]1CC[C@@H](CCn2cc(-c3ccccc3)nn2)O[C@H]1CO	5	99*	.	.	3	.

Bioassay records deposited in PubChem by several laboratories.
